Each structure is given as a SMILES string. Hit rate of the full screen: of about 400,000 compounds, about 5,500 (1.4%) were called active. A call without a number means that no potency is given here. Roughly 9% stayed inconclusive and do not appear here. The call rests on the fitted dose curve; in most records, active means well fitted cell-killing curve with a large enough effect; inconclusive means small, poorly fitted or top-dose-only effect, or effect the other way; inactive means flat fitted curve, though single readings scatter. The full list was thinned out, with actives kept by preference.
Potency means the concentration at half of the fitted maximal effect.

This test is described as follows: qHTS assay for MDR1-selective chemotherapeutics: Primary screen using the parental adenocarcinoma cell KB-3-1. Further: nearly all actives have a fitted effect of over 60% in size. Conditions: KB-3-1 viability, CellTiter-Glo ATP luminescence, 72 h; series mostly up to 46.1 µM. The procedure, abridged: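 Here the drug-naive KB-3-1 line serves as comparator for MDR sub-line selectivity; cells received compound titrations, 72 h at 37 °C, then CellTiter-Glo readout.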
For the compound `O=C(NC1CCCCC1)c1ccc2c(c1)N(Cc1ccc(Cl)cc1)C(=O)c1ccccc1S2=O` (stereo not drawn), the Potency result was “inactive”. `Cn1nc(-c2ccccc2)c(CSc2cccc(Cl)c2)c1Cl`: the Potency was 23.1 µM (active). As for `Cc1ccc(C)c(Oc2c(C(F)(F)F)oc3c(CN4CCN(C)CC4)c(O)ccc3c2=O)c1`, the Potency result is “inactive”.

With `Cc1ccc2oc(C(=O)Nc3ccc(S(=O)(=O)N4CCCCCC4)cc3)cc(=O)c2c1`, the Potency entry is “inactive”.

In the case of `COc1ccc(-c2nn(CC(=O)NC3CCCC3)c3c2cnc2ccc(F)cc23)cc1`, the Potency entry is “inactive”.

Consider `COc1ccc(-c2cc(C(=O)Nc3sc4c(c3C(N)=O)CCCC4)no2)cc1`, for which the Potency entry was “inactive”. The result for `CN(c1ccccc1)S(=O)(=O)c1cccc(NC(=O)Cc2ccc(Cl)cc2)c1` reads 23.1 µM (active). The same measure for `Cn1cc(S(=O)(=O)N2CCCCCC2)cc1C(=O)N1CCN(c2ccc(F)cc2)CC1`: “inactive”.

For the compound `CC(C)(C)OC(=O)N(Cc1ccco1)S(=O)(=O)c1ccccc1Br`, the Potency entry was “inactive”.

With `CC(=O)c1cccc(Nc2ccc3cc(S(=O)(=O)N4CCC(C)CC4)ccc3n2)c1`, the Potency entry was “inactive”. Regarding `COC(=O)c1sccc1S(=O)(=O)N(CC(=O)Nc1ccc(C)c(F)c1)c1ccc(C)c(C)c1`, the Potency entry is “inactive”. For `CN(O)C(=S)c1ccccc1`, the Potency was 0.0052 µM (active).

As to `Cc1ccc(NC(=O)c2cc(S(=O)(=O)NCCC3=CCCCC3)ccc2F)cc1C`, the Potency was 16.4 µM (active).

`COc1ccc2c(CC(=O)N3CCc4cc(OC)c(OC)cc4C3)coc2c1`: the Potency result was “inactive”. Take `COc1ccc(CCNC(=O)c2cc3cccc4c3n2CC(C)S4)c(OC)c1OC` (stereo not drawn): the Potency result is “inactive”.

For the compound `Cc1nc2nc(SCC(=O)N(Cc3ccccc3)C(C)C)nn2c(C)c1Cc1ccccc1Cl`, the Potency entry was “inactive”. In the case of `CCOc1ccc(CNCc2c(C(=O)O)c(C)n(Cc3cccc(OC)c3)c2C)cc1OC`, the Potency result is “inactive”. As to `O=C(Nc1ccc(-c2nc3ccccc3[nH]2)cc1)c1ccncc1`, the Potency result is “inactive”.

With `Cn1c(=O)c2c(SCC(=O)N3CCc4ccccc43)nc(-c3ccc(Cl)cc3)nc2n(C)c1=O`, the Potency result was “inactive”. The result for `COc1ccc2sc(-c3ccc(N(C)C)cc3)c(C#CCO)c2c1` reads 16.4 µM (active); that for `COc1cc(C(=O)Nc2ccc(OCc3cc(=O)n4cc(C)sc4n3)cc2)cc(OC)c1OC`, “inactive”. The result for `O=C(CCC(=O)N1CC2CCCN2c2ccccc21)NCc1ccccc1Cl` (stereo not drawn) reads “inactive”. Take `COc1ccc(-c2nc3c(s2)CCc2onc(-c4ccc(OC)cc4)c2-3)cc1`: the Potency was 20.6 µM (active).

Consider `O=C(c1cc(Cl)cc(Cl)c1)N1CCC(=O)N(C(COCc2ccccc2)Cc2ccccc2)CC1` (stereo not drawn), for which the Potency result is “inactive”. As to `Cc1ccc(C(=O)Nc2ncccc2C)cc1S(=O)(=O)N1CCOCC1`, the Potency entry is “inactive”.

For the compound `CCOc1ccc(CNC(=O)c2ccc3nc(CC)c(CC)nc3c2)cc1OC`, the Potency result is “inactive”. The same measure for `O=C(Nc1ccccc1F)c1ccc(S(=O)(=O)N2CCCCCC2)cc1`: “inactive”; for `COc1ccc(Cn2cc(C(=O)c3ccc(C)cc3)c(=O)c3cc(OC)c(OC)cc32)cc1`: “inactive”; for `COc1ccc(OC)c(NC(=O)Cn2c(=O)n(Cc3ccccc3)c(=O)c3ccccc32)c1`: “inactive”. The same measure for `Cc1cc(C)cc(-n2ccnc2SCC(=O)Nc2nc3ccccc3s2)c1`: “inactive”; for `CCc1ccc(CCC(=O)Nc2ccc(S(N)(=O)=O)cc2)o1`: “inactive”; for `COCCNC(=O)c1ccc2c(c1)N=C(C)c1cc(C)ccc1S2`: 0.651 µM (active). Turning to `CCOCCOC(=O)C1=C(C)NC(=O)NC1c1ccc2c(c1)OCO2` (stereo not drawn), the Potency result was “inactive”. The result for `O=C(NCc1ccccc1Cl)c1cccn1-c1nnc(N2CCCCC2)s1` reads “inactive”. The result for `C[C@H]1CN(c2ccc(Br)cc2)C(=O)[C@@H]1CC(=O)Nc1ccc(Br)cc1` reads “inactive”. The same measure for `COc1cc(Cl)ccc1Nc1ncc(C(=O)N2CCN(c3ccccc3OC)CC2)c2ccccc12`: “inactive”; for `Cc1ccc(Oc2c(C(F)(F)F)oc3c(CN4CCCCC4)c(O)ccc3c2=O)cc1`: “inactive”.

With `COCCNc1nc(-n2nc(C)cc2C)nc2sc3c(c12)CCCC3`, the Potency is 11.6 µM (active).

In the case of `CCOc1ccc(N=C2NC(=O)S/C2=C\c2ccc(O)cc2)cc1`, the Potency result was “inactive”. The same measure for `COc1ccccc1N1CCN(C(=O)c2ccc(NC3=NC4CS(=O)(=O)CC4S3)cc2)CC1` (stereo not drawn): “inactive”. In the case of `CN(C)c1cccc2ccccc12`, the Potency entry is “inactive”. The result for `Cc1cc(C)cc(NC(=O)CCS(=O)(=O)c2cc3c4c(c2)CCN4C(=O)CC3)c1` reads “inactive”; that for `CCOc1ccc(NC(=O)C(=O)NCCc2csc3nc(-c4ccccc4F)nn23)cc1`, “inactive”. In the case of `COc1ccc(-c2cc(NCc3ccc(F)cc3)n3cnnc3n2)cc1`, the Potency result was “inactive”.

Consider `CCOc1ccccc1N(CC)C(=O)c1cc2ccc3cccnc3c2[nH]1`, for which the Potency result is “inactive”.

Regarding `CN(C)c1ccc(C=Nc2ccc(/C=C/c3ccnc4ccccc34)cc2)cc1`, the Potency result is “inactive”. `O=C(OC12CC3CC(CC(C3)C1)C2)c1ccc(NCc2cc(O)ccc2O)cc1`: the Potency was 7.31 µM (active).

Regarding `CCN(C(=O)CSc1nnc(C)n2c1cc1occc12)c1ccccc1`, the Potency entry is “inactive”.

Turning to `CC(C)C(=O)Nc1cccc(NC(=S)NC(=O)C(c2ccccc2)c2ccccc2)c1`, the Potency was 20.6 µM (active).

With `COC(=O)c1c(C)oc(C)c1S(=O)(=O)NCc1ccc(Cl)cc1`, the Potency result is “inactive”. The result for `CC(=N\NC(=O)c1cc(Br)ccc1O)/C(=N/O)C(=O)Nc1ccccc1` reads “inactive”; that for `CCN(CC)CCCC(C)Nc1ccnc2cc(Cl)ccc12` (stereo not drawn), 10.3 µM (active); that for `O=C(CSCc1cccs1)N1CCCC1`, “inactive”. As to `CCN(CC)c1ccc(/C=N/NC(=O)c2cnccn2)c(O)c1`, the Potency is 0.731 µM (active). The same measure for `CNC(=O)C(NC(=O)c1ccccc1)=C(C)C`: “inactive”; for `CCOC(=O)N1CCN(S(=O)(=O)c2ccc(Br)cc2)CC1`: “inactive”. Consider `COc1ccc(C2CC(=O)N(Cc3ccccc3C)c3c2c(C)nn3-c2nc(C)cc(C)n2)c(OC)c1` (stereo not drawn), for which the Potency result is “inactive”. Take `CC(C)Cn1c(-c2ccc(S(=O)(=O)N3CCOCC3)cc2)csc1=Nc1cc(Cl)ccc1Cl`: the Potency entry was “inactive”. The same measure for `COc1cc(Cl)c(NC(=O)CC(C)S(=O)(=O)c2cc3c(cc2C)NC(=O)CO3)c(OC)c1` (stereo not drawn): “inactive”. As to `COc1ccc(S(=O)(=O)NCc2cccn2Cc2cccc(C)c2)cc1`, the Potency result is “inactive”. Regarding `CC(C)Cn1c(C2CC(=O)N(c3ccccc3Cl)C2)nc2ccccc21` (stereo not drawn), the Potency entry is “inactive”. The same measure for `CCc1cccc(C)c1NC(=S)N(CCCN1CCN(C)CC1)Cc1cccs1`: “inactive”; for `CN(C(=O)c1cccc(OC2CCN(S(=O)(=O)N(C)C)CC2)c1)C1CCOC1` (stereo not drawn): “inactive”; for `COc1cc(OC)c(N2CC(C(=O)Nc3cc(Cl)ccc3N3CCOCC3)CC2=O)cc1Cl` (stereo not drawn): 5.8 µM (active). The same measure for `COc1ccc(CN2C(=O)C(NC(=O)c3cccc(C)c3)(C(F)(F)F)N=C2c2ccccc2)cc1` (stereo not drawn): “inactive”; for `Brc1ccccc1/C=N/Nc1nc2ccccc2o1`: “inactive”; for `O=c1cc(COc2cccc(C(F)(F)F)c2)nc2sc3c(n12)CCCC3`: “inactive”.

In the case of `CN(Cc1cn(Cc2ccc(C(F)(F)F)cc2)nn1)C1CN(Cc2cn(Cc3ccc(C(F)(F)F)cc3)nn2)S(=O)(=O)C1` (stereo not drawn), the Potency was 10.3 µM (active). For the compound `S=c1[nH]nc(-c2ccco2)n1/N=C/c1ccc(Br)s1`, the Potency result is “inactive”.

Consider `CC(=O)c1ccc(Oc2cc(C)nc(-n3nc(C)cc3C)n2)cc1`, for which the Potency was 0.651 µM (active). The result for `CN(C)c1ccc(/C=C/c2sc3ccccc3[n+]2CCCCBr)cc1` reads 1.3 µM (active); that for `CC(=O)Cn1cnc2c(cnn2-c2ccccc2)c1=O`, “inactive”. The result for `Cc1ccc(C)c(NC(=O)CSC2=Nc3ccccc3N=C(c3ccc(F)cc3)C2)c1` reads “inactive”.

As for `NS(=O)(=O)c1ccc(CNC(=O)c2cccc(S(=O)(=O)N3CCc4ccccc43)c2)cc1`, the Potency entry is “inactive”. As for `CC1Cc2ccccc2N1S(=O)(=O)c1ccc(Cl)nc1` (stereo not drawn), the Potency result was “inactive”. On to `Cc1cc(C)c(C(=O)CSc2nc(C)cc(=O)[nH]2)c(C)c1`, for which the Potency entry was “inactive”.

As for `COC(=O)c1ccccc1S(=O)(=O)Nc1ccc(OC)cc1`, the Potency result is “inactive”.

`CCc1ccc(-c2nn3c(C)nnc3s2)cc1NC(=O)c1ccc(-c2cccc(Cl)c2)o1`: the Potency result was “inactive”.

The values above are taken from PubChem BioAssay AID1347075 (National Center for Advancing Translational Sciences (NCATS), 2019).
